Laboratory results: the supplement of paper PMC10849652
The full data set covers some 7,900 targets. This sample favours those with a hit. About 0.6% of all pairs of compound and target were hits.

Legend:
Assay in all cases: log2 fold change, soluble protein after heating vs DMSO (PISA); higher = thermal stabilisation; K562 cells, 10 uM, 30 min; active = over 0.2 and 3.5 SD of the protein, either way, in both replicates (recomputed)
[1] = compound: CS(=O)(=O)c1ccc(-c2cnc(N)c(C(=O)Nc3ccccc3)n2)cc1
In short: (§1)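 Values are thermal stability changes relative to control samples and are taken from duplicates. They are stated as log2 fold changes. Before quantification by TMTpro 16plex LC-MS/MS with equalised channel sums, K562 cells at 2×10^6 cells/mL were treated with 10 μM compound for 30 min, heated in aliquots for 3 min across 48°C-58°C, pooled, extracted in PBS with 0.5% NP-40 at 4°C, and centrifuged at 21,000xg for 90 min to give the soluble supernatant.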

crizotinib = compound: C[C@@H](Oc1cc(-c2cnn(C3CCNCC3)c2)cnc1N)c1c(Cl)ccc(F)c1Cl [crizotinib]
In short: as §1

[2] = compound: C[C@@H]1COCCN1C2=NC(=NC(=C2)C3(CC3)S(=O)(=O)C)C4=C5C=CNC5=CC=C4
In short: as §1

[3] = compound: C[C@H](C1=CC=C(C=C1)C(=O)NC2=C3C=CNC3=NC=C2)N
In short: as §1

duvelisib = compound: C[C@H](Nc1ncnc2nc[nH]c12)c1cc2cccc(Cl)c2c(=O)n1-c1ccccc1 [duvelisib]
In short: as §1

gandotinib = compound: Cc1cc(Nc2cc(CN3CCOCC3)c3nc(C)c(Cc4ccc(Cl)cc4F)n3n2)n[nH]1 [gandotinib]
In short: as §1

tozasertib = compound: Cc1cc(Nc2cc(N3CCN(C)CC3)nc(Sc3ccc(NC(=O)C4CC4)cc3)n2)n[nH]1 [tozasertib]
In short: as §1

[4] = compound: Cc1cc(SCc2sc(-c3ccc(C(F)(F)F)cc3)nc2C)ccc1OCC(=O)O
In short: as §1

doramapimod = compound: Cc1ccc(-n2nc(C(C)(C)C)cc2NC(=O)Nc2ccc(OCCN3CCOCC3)c3ccccc23)cc1 [doramapimod]
In short: as §1

ispinesib = compound: Cc1ccc(C(=O)N(CCCN)[C@@H](c2nc3cc(Cl)ccc3c(=O)n2Cc2ccccc2)C(C)C)cc1 [ispinesib]
In short: as §1

Measured: log2 fold change

PSMC2 (UniProt P35998)
inactive: [1] 0.011 | crizotinib 0.003 | [2] -0.087 | [3] 0.079 | duvelisib -0.061 | gandotinib 0.027 | tozasertib 0.031 | [4] 0.014 | doramapimod 0.005 | ispinesib 0.016

QRSL1 (UniProt Q9H0R6)
inactive: [1] 0.046 | crizotinib -0.04 | [3] -0.023 | duvelisib 0.033 | gandotinib 0.082 | tozasertib -0.025 | [4] 0.024 | doramapimod -0.015 | ispinesib -0.049
active: [2] 0.212

PSMB4 (UniProt P28070)
UniProt P28070, sequence (P28070 whole entry, looked up): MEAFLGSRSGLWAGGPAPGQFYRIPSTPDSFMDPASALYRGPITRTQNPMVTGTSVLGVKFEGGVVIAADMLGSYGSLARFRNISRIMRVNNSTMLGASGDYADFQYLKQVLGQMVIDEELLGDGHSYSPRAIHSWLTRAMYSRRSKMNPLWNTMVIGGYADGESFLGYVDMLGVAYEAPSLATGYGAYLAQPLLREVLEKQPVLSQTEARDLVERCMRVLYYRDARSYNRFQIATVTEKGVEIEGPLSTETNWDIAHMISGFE
inactive: [1] 0.014 | crizotinib 0.03 | [2] -0.09 | [3] 0.064 | duvelisib -0.04 | gandotinib 0.08 | tozasertib -0.002 | [4] -0.018 | doramapimod 0.021 | ispinesib 0.015

PAK4 (UniProt O96013)
UniProt O96013, sequence (O96013 whole entry, looked up): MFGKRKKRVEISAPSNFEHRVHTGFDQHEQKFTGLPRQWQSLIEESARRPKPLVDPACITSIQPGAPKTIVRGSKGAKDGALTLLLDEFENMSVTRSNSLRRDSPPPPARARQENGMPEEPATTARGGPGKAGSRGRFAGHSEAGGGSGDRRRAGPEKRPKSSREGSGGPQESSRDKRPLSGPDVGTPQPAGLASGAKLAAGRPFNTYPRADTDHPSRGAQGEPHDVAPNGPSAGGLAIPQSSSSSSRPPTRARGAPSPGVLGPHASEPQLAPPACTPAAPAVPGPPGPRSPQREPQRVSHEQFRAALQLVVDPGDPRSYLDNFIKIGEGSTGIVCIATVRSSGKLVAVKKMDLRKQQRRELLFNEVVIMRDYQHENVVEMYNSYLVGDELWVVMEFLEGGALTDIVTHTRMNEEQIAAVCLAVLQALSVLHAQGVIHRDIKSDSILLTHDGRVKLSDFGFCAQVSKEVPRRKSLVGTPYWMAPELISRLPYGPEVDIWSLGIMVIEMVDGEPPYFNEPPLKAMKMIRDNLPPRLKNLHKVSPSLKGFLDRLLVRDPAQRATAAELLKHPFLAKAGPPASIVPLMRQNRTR
inactive: [1] -0.028 | crizotinib -0.033 | [2] 0.058 | [3] -0.017 | duvelisib 0.037 | gandotinib -0.028 | tozasertib -0.013 | [4] 0.021 | doramapimod -0.042 | ispinesib -0.111

POTEI (UniProt P0CG38)
inactive: [1] -0.009 | crizotinib 0.109 | [2] 0.241 | [3] -0.096 | duvelisib 0.019 | gandotinib -0.019 | tozasertib 0.032 | [4] -0.021 | ispinesib 0.131
active: doramapimod -0.739

PDCD2L (UniProt Q9BRP1)
inactive: [1] -0.059 | crizotinib -0.048 | [2] -0.083 | [3] 0.068 | duvelisib 0.053 | gandotinib 0.225 | tozasertib -0.007 | [4] 0.097 | doramapimod -0.058 | ispinesib 0.062

PIGG (UniProt Q5H8A4)
inactive: [1] 0.062 | crizotinib -0.053 | [2] 0.01 | [3] -0.041 | duvelisib 0.046 | gandotinib -0.035 | tozasertib -0.013 | [4] 0.011 | doramapimod 0.098 | ispinesib -0.02

PCTP (UniProt Q9UKL6)
inactive: [1] 0.094 | crizotinib -0.135 | [2] 0.031 | [3] 0.003 | duvelisib -0.039 | gandotinib 0.029 | tozasertib -0.042 | [4] -0.033 | doramapimod -0.048 | ispinesib 0.015

PDPK1 (UniProt O15530)
inactive: [1] -0.066 | [2] 0.081 | [3] 0.013 | duvelisib -0.206 | gandotinib -0.173 | tozasertib -0.085 | [4] 0.015 | doramapimod 0.003 | ispinesib -0.143
active: crizotinib -0.282

PIP4K2C (UniProt Q8TBX8)
UniProt Q8TBX8, sequence (Q8TBX8 whole entry, looked up): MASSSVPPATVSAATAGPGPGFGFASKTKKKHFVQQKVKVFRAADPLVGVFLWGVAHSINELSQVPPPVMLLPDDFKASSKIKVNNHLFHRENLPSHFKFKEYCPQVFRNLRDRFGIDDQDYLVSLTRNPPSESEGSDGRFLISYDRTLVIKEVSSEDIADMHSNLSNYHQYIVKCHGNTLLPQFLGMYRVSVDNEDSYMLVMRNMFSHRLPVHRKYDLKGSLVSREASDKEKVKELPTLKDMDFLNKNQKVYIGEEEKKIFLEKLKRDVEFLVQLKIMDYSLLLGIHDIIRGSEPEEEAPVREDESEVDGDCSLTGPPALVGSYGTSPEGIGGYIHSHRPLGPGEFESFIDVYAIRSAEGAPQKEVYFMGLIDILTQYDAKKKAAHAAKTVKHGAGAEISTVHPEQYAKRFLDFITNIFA
active: [1] 1.06
inactive: crizotinib -0.058 | [2] 0.042 | [3] 0.063 | duvelisib 0.047 | gandotinib 0.033 | tozasertib 0.018 | [4] 0.057 | doramapimod -0.044 | ispinesib 0.009

PMPCB (UniProt O75439)
inactive: [1] 0.012 | crizotinib 0.015 | [2] 0.054 | [3] -0.081 | duvelisib 0.055 | gandotinib -0.096 | tozasertib -0.019 | [4] -0.019 | doramapimod 0.009 | ispinesib -0.034

PRPSAP2 (UniProt O60256)
UniProt O60256, sequence (O60256 whole entry, looked up): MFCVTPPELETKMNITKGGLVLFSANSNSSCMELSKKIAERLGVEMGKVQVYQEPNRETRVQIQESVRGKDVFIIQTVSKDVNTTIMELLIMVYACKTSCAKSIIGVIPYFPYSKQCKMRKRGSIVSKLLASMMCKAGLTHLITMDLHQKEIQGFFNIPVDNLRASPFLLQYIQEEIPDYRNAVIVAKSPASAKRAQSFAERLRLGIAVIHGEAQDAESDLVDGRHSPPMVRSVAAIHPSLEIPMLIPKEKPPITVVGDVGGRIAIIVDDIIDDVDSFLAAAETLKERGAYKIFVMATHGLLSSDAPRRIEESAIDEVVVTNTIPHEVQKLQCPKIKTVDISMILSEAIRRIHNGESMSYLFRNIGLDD
inactive: [1] 0 | crizotinib 0.01 | [2] 0.112 | [3] -0.016 | duvelisib -0.013 | gandotinib 0.114 | tozasertib 0.038 | [4] 0.023 | doramapimod -0.007 | ispinesib 0.012

PDCD4 (UniProt Q53EL6)
UniProt Q53EL6, sequence (Q53EL6 whole entry, looked up): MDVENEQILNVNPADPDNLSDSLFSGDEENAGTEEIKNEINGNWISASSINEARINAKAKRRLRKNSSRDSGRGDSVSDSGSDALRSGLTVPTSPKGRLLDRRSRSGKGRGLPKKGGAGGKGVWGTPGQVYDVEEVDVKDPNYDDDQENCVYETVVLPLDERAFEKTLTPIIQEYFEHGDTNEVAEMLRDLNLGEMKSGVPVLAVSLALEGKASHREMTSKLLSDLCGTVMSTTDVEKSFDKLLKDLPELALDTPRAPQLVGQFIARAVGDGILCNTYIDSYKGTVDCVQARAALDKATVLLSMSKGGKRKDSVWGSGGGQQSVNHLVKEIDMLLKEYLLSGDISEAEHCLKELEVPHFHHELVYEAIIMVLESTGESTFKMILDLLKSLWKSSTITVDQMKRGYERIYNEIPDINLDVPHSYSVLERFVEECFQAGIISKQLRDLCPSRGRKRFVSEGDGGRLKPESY
inactive: [1] 0.096 | crizotinib 0.09 | [2] 0.303 | [3] 0.007 | duvelisib 0.133 | gandotinib -0.141 | tozasertib 0.126 | [4] 0.066 | doramapimod -0.047 | ispinesib 0.039

PDCD6 (UniProt O75340)
inactive: [1] 0.029 | crizotinib -0.047 | [2] 0.051 | [3] -0.021 | duvelisib 0.03 | gandotinib -0.056 | tozasertib 0.05 | [4] 0.038 | doramapimod 0.002 | ispinesib -0.045

POLA2 (UniProt Q14181)
UniProt Q14181, sequence (Q14181 whole entry, looked up): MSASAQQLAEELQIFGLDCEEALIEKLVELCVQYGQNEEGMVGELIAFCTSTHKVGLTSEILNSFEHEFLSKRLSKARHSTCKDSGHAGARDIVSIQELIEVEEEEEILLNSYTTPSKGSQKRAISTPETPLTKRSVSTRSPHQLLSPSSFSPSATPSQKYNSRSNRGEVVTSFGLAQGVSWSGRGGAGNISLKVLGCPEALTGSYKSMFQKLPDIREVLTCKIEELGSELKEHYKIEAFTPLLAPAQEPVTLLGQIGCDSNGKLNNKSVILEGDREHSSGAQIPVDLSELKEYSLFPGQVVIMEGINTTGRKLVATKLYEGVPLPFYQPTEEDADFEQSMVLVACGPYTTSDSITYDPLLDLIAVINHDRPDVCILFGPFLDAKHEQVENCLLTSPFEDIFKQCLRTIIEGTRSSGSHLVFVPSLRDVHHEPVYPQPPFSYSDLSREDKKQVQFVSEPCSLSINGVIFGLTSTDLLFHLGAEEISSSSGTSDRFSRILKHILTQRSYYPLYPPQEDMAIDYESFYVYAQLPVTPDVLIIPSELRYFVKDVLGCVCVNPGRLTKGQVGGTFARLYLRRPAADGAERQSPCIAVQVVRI
inactive: [1] 0.116 | crizotinib -0.026 | [2] 0.143 | [3] -0.036 | duvelisib 0.121 | tozasertib 0.091 | [4] 0.047 | doramapimod -0.013 | ispinesib -0.028
active: gandotinib -0.287

PSMC6 (UniProt P62333)
UniProt P62333, sequence (P62333 whole entry, looked up): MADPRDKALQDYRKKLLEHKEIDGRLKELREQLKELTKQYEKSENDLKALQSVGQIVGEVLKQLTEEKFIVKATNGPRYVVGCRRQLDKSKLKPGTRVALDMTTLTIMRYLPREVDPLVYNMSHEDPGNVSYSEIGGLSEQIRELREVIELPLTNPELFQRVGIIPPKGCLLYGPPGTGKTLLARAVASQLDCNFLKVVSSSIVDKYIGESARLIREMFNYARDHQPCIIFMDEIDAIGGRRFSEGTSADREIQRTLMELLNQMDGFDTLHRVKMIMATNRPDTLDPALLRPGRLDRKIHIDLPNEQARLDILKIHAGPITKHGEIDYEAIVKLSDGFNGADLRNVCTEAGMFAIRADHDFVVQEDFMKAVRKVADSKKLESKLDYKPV
inactive: [1] 0.032 | crizotinib 0.022 | [2] -0.047 | [3] 0.116 | duvelisib -0.033 | gandotinib 0.054 | tozasertib 0.031 | [4] -0.002 | doramapimod 0.021 | ispinesib 0.007

PRKAR1B (UniProt P31321)
UniProt P31321, sequence (P31321 whole entry, looked up): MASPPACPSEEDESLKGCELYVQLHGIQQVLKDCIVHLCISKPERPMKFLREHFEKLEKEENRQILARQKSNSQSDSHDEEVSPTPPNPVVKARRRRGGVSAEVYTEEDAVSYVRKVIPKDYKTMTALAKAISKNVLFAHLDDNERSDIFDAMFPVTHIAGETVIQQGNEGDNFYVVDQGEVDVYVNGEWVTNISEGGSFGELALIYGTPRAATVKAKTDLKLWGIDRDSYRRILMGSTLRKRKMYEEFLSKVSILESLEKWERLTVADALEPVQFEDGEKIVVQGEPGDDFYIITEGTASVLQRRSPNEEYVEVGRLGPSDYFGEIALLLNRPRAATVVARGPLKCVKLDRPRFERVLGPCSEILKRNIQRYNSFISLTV
inactive: [1] 0.137 | crizotinib 0.132 | [2] 0.071 | [3] 0.123 | duvelisib 0.199 | gandotinib 0.095 | tozasertib 0.136 | [4] -0.011 | doramapimod -0.03 | ispinesib -0.072

PRKAB1 (UniProt Q9Y478)
active: crizotinib -0.252
inactive: [1] 0.013 | [2] 0.029 | [3] -0.063 | duvelisib 0.01 | gandotinib -0.057 | tozasertib -0.013 | [4] 0.069 | doramapimod 0.013 | ispinesib -0.013

PITRM1 isoform 2 (UniProt Q5JRX3)
inactive: [1] -0.042 | crizotinib 0.01 | [2] 0.094 | [3] -0.023 | duvelisib 0.072 | gandotinib 0.038 | tozasertib -0.029 | [4] 0 | doramapimod -0.014
active: ispinesib -0.38

PIR (UniProt O00625)
inactive: [1] 0.004 | crizotinib 0.042 | [2] 0.019 | [3] -0.085 | duvelisib 0.013 | gandotinib 0.048 | tozasertib 0.027 | [4] 0.057 | doramapimod 0.095 | ispinesib 0.045

PSMB6 (UniProt P28072)
active: gandotinib 0.444
inactive: [1] 0.01 | crizotinib 0.096 | [2] 0.003 | [3] 0.059 | duvelisib -0.049 | tozasertib 0.011 | [4] -0.029 | doramapimod 0.049 | ispinesib -0.037

PPIL2 (UniProt Q13356)
UniProt Q13356, sequence (Q13356 whole entry, looked up): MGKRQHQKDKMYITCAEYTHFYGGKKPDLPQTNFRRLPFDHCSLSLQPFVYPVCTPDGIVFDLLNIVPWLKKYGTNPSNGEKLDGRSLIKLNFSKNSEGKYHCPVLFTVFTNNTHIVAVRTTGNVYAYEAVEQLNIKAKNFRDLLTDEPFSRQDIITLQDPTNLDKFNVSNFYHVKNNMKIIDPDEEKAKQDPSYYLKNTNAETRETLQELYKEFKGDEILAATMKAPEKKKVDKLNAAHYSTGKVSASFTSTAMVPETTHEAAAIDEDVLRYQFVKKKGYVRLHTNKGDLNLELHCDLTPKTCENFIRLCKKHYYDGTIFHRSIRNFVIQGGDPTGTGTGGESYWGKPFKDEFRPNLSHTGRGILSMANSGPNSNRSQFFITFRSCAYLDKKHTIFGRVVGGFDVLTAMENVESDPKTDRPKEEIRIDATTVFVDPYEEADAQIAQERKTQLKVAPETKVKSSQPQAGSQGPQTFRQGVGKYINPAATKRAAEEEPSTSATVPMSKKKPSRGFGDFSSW
inactive: [1] 0.029 | crizotinib 0.027 | [2] 0.061 | [3] -0.012 | duvelisib 0.121 | gandotinib -0.081 | tozasertib 0.039 | [4] 0.131 | doramapimod -0.079 | ispinesib 0.037

POLR1A (UniProt O95602)
inactive: [1] 0.076 | crizotinib -0.017 | [2] -0.116 | [3] 0.125 | duvelisib 0.111 | gandotinib -0.03 | tozasertib -0.145 | [4] 0.08 | doramapimod 0.141 | ispinesib -0.151

PHF5A (UniProt Q7RTV0)
UniProt Q7RTV0, sequence (Q7RTV0 whole entry, looked up): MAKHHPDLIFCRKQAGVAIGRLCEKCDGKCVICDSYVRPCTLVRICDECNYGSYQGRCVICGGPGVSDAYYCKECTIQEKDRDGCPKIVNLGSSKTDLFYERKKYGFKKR
inactive: [1] 0.013 | crizotinib 0.074 | [2] -0.061 | [3] -0.072 | duvelisib 0 | gandotinib -0.009 | tozasertib 0.043 | [4] -0.031 | doramapimod -0.093 | ispinesib 0.094

PEF1 (UniProt Q9UBV8)
UniProt Q9UBV8, sequence (Q9UBV8 whole entry, looked up): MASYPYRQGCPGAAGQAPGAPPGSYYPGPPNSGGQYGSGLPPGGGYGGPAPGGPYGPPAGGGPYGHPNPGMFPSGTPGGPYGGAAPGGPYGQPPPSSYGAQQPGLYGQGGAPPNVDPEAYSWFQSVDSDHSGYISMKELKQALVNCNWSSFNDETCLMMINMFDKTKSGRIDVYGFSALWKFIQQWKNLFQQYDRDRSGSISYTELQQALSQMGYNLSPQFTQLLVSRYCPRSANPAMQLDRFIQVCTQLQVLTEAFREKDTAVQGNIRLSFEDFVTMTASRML
inactive: [1] 0.119 | crizotinib 0.094 | [2] 0.059 | [3] -0.102 | duvelisib 0.103 | gandotinib -0.019 | tozasertib 0.06 | [4] 0.019 | doramapimod -0.091 | ispinesib 0.208

PARN (UniProt O95453)
inactive: [1] 0.028 | crizotinib -0.095 | [2] 0.125 | [3] -0.025 | duvelisib 0.048 | gandotinib -0.127 | tozasertib 0.024 | [4] 0.069 | doramapimod -0.037 | ispinesib -0.021

PISD (UniProt Q9UG56)
UniProt Q9UG56, sequence (Q9UG56 whole entry, looked up): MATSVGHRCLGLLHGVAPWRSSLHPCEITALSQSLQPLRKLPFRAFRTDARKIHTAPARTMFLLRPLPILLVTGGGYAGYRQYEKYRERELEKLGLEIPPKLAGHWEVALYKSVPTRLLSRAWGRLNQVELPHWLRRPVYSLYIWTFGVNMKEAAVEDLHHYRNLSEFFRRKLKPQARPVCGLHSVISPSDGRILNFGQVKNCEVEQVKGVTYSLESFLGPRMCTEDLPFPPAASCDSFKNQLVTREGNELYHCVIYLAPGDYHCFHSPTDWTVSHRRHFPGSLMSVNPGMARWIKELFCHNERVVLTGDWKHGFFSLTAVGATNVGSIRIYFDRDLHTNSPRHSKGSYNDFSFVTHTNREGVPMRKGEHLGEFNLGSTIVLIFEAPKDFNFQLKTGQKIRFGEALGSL
inactive: [1] 0 | crizotinib -0.023 | [2] 0.045 | [3] -0.018 | duvelisib 0.044 | gandotinib -0.004 | tozasertib -0.025 | [4] 0.036 | doramapimod 0.006 | ispinesib 0.02

PPP1CA (UniProt P62136)
inactive: [1] 0.042 | crizotinib 0.042 | [2] 0.013 | [3] -0.069 | duvelisib 0.048 | gandotinib 0.026 | tozasertib 0.034 | [4] -0.045 | doramapimod -0.003 | ispinesib 0.083

PCK2 (UniProt Q16822)
inactive: [1] 0.009 | crizotinib 0.17 | [2] 0.01 | [3] -0.098 | duvelisib 0.064 | gandotinib 0 | tozasertib 0 | [4] -0.012 | doramapimod 0 | ispinesib 0.076

PRKD2 isoform 3 (UniProt Q9BZL6)
inactive: [1] -0.275 | crizotinib -0.39 | [2] 0.108 | [3] -0.111 | duvelisib 0.066 | gandotinib 0.017 | tozasertib 0.048 | [4] -0.014 | doramapimod 0.023 | ispinesib -0.129

PTGFRN (UniProt Q9P2B2)
inactive: [1] 0.068 | crizotinib 0.057 | [2] 0.063 | [3] -0.003 | duvelisib 0.122 | gandotinib -0.023 | tozasertib -0.101 | [4] -0.065 | doramapimod 0.001 | ispinesib 0.165

PDE4DIP isoform 4 (UniProt Q5VU43)
inactive: [1] -0.007 | crizotinib 0.02 | [2] 0.134 | [3] -0.002 | duvelisib 0.072 | gandotinib 0.106 | tozasertib -0.011 | [4] 0.008 | doramapimod 0.01 | ispinesib -0.073
